Measurements: PubChem BioAssay (NCATS)
Records with an inconclusive call do not appear. Where a call stands in place of a potency, no number is given. Activity calls are given as the source filed them. The call rests on the fitted dose curve; in most records, active means well fitted inhibition curve with a large enough effect; inconclusive means small, poorly fitted or top-dose-only effect; inactive means no such curve, though single readings can be large or run the other way.

Target: Single-stranded DNA cytosine deaminase (Homo sapiens) (UniProt Q9GZX7)
Experiment: Validation qHTS assay for inhibitors of Activation Induced Cytidine Deaminase (AID): AID signal (AID 1347429)
Conditions: Recombinant AID, FRET ssDNA deamination with UDG, fluorescence; series mostly up to 115 µM
How it was run: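 Compounds (final up to 114 uM) preincubated with AID plus UDG; 250 nM DJC20/DJC23 substrate mix (4x stock) added, 4 hr at room temperature, then NaOH, 30 min. Read 1 fluorescence at 540 nm excitation, 590 nm emission.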

Single-stranded DNA cytosine deaminase (Homo sapiens), sequence (Q9GZX7 whole entry, looked up): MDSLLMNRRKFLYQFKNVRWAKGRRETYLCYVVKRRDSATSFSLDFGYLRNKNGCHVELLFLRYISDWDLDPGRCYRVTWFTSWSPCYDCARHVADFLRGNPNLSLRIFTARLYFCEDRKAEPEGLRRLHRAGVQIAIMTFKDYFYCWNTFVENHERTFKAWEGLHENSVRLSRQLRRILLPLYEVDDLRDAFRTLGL

SMILES	Potency
Cc1cccc(C2CN(C)CCc3c2cc(O)c(O)c3Cl)c1 (stereo unspecified)	inactive
C[C@]12C=CC(=O)C=C1CC[C@@H]1C2=CC[C@]2(C)[C@@H](C(=O)CN3CCN(c4cc(N5CCCC5)nc(N5CCCC5)n4)CC3)CC[C@@H]12	inactive
CC(N)=O	inactive
CC(=O)[C@H]1CCC2C3CC=C4C[C@@H](OS(=O)(=O)O)CC[C@]4(C)C3CC[C@@]21C (stereo partly specified)	inactive
COc1cc(/C=C(\C#N)C(=O)c2ccc(O)c(O)c2)cc(I)c1O	inactive
NC1C=CC=C(C(=O)O)C1 (stereo unspecified)	inactive
CCCc1c(-c2ccc(O)cc2)nn(-c2ccc(O)cc2)c1-c1ccc(O)cc1	inactive
N[C@H](C(=O)O)c1cc(O)cc(O)c1	inactive
O=c1[nH]c2cc(Cl)ccc2c(O)c1-c1ccc(Oc2ccccc2)cc1	inactive
N[C@H](C(=O)O)[C@H]1C[C@@H]1C(=O)O	inactive
N#C/C(=C\c1ccc(O)c(O)c1)C(=O)NCCCNC(=O)/C(C#N)=C/c1ccc(O)c(O)c1	inactive
CCCCCCN(CCCCCC)C(=O)Cc1c(-c2ccc(F)cc2)[nH]c2ccccc12	inactive
COc1ccccc1N1CCN(CCN(C(=O)c2ccc(F)cc2)c2ccccn2)CC1	inactive
Cn1c(=O)[nH]c2ncn(C)c2c1=O	inactive
Cc1cc(Cn2cnc3c2C[C@@H](C(=O)O)N(C(=O)C(c2ccccc2)c2ccccc2)C3)ccc1N	inactive
Nc1ncnc2c1ncn2C1CCCC1	inactive
Nc1nc2c(cnn2CCc2ccccc2)c2nc(-c3ccco3)nn12	inactive
C[N+](C)(C)CC=O	inactive
Cc1nc(N=Nc2ccc(C(=O)O)cc2)c(COP(=O)(O)O)c(C=O)c1O	inactive

SMILES	Potency
CCCCCCCCCC(=O)NC(CN1CCOCC1)[C@H](O)c1ccccc1 (stereo partly specified)	inactive
COc1ccccc1N1CCN(CCCNc2c(C)c(=O)n(C)c(=O)n2C)CC1	inactive
NCC(O)c1ccc(O)c(O)c1 (stereo unspecified)	inactive
O=C(O)CCC/C=C\C[C@@H]1[C@@H](/C=C/[C@H](O)C2Cc3ccccc3C2)[C@@H](F)C[C@@H]1O	inactive
N=C(N)c1ccccc1	inactive
Cc1cc2c(cc1Cl)N(C(=O)Nc1ccnc3ccccc13)CC2	inactive
C=C(C)C1CC=C(C(=O)O)CC1 (stereo unspecified)	inactive
c1ccc2nc(C3=NCCN3)ccc2c1	inactive
COC(=O)C(N)Cc1ccc(Cl)cc1 (stereo unspecified)	inactive
NOCC(=O)O	inactive
NCCCCN	inactive
CCCn1c(=O)c(C)cn2nc(N)nc12	inactive
[Li+]	inactive
C=CCn1c(=O)c2c(nc(-c3ccc(S(=O)(=O)O)cc3)n2C)n(C)c1=O	inactive
CCCCCC(O)CCCC(=O)O (stereo unspecified)	inactive
COC(=O)C(C)(N)Cc1ccc(O)cc1 (stereo unspecified)	inactive
Oc1cc(O)c2c(c1)O[C@H](c1ccc(O)c(O)c1)[C@@H](O)C2	inactive
N#CC(C#N)=C(N)/C(C#N)=C/c1ccc(O)cc1	inactive
NC(N)=NC(N)=Nc1ccccc1	inactive

Tested on: not listed separately
Experiment: Primary qHTS for inhibitors of La Crosse Virus (LACV) - induced cell death in SH-SY5Y cells (AID 1508616);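 further: top concentration of the series differs between compounds; higher means more rescue of cells from virus-induced death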
Conditions: SH-SY5Y LACV cytopathicity rescue, ATP luminescence, 6 d; series mostly up to 9.63 µM
How it was run: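 Rescue of virus-induced death was read as ATPLite luminescence after 6 days at 37C, scaled between DMSO wells with LACV and without virus. Cells were SH-SY5Y, 6000/well, infected at 0.01 MOI after compound addition.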

SMILES	Potency
Cc1cccc(C2CN(C)CCc3c2cc(O)c(O)c3Cl)c1 (stereo unspecified)	inactive
C[C@]12C=CC(=O)C=C1CC[C@@H]1C2=CC[C@]2(C)[C@@H](C(=O)CN3CCN(c4cc(N5CCCC5)nc(N5CCCC5)n4)CC3)CC[C@@H]12	inactive
CC(N)=O	inactive
CC(=O)[C@H]1CCC2C3CC=C4C[C@@H](OS(=O)(=O)O)CC[C@]4(C)C3CC[C@@]21C (stereo partly specified)	inactive
COc1cc(/C=C(\C#N)C(=O)c2ccc(O)c(O)c2)cc(I)c1O	inactive
NC1C=CC=C(C(=O)O)C1 (stereo unspecified)	inactive
CCCc1c(-c2ccc(O)cc2)nn(-c2ccc(O)cc2)c1-c1ccc(O)cc1	inactive
N[C@H](C(=O)O)c1cc(O)cc(O)c1	inactive
O=c1[nH]c2cc(Cl)ccc2c(O)c1-c1ccc(Oc2ccccc2)cc1	inactive
N[C@H](C(=O)O)[C@H]1C[C@@H]1C(=O)O	inactive
N#C/C(=C\c1ccc(O)c(O)c1)C(=O)NCCCNC(=O)/C(C#N)=C/c1ccc(O)c(O)c1	inactive
CCCCCCN(CCCCCC)C(=O)Cc1c(-c2ccc(F)cc2)[nH]c2ccccc12	inactive
COc1ccccc1N1CCN(CCN(C(=O)c2ccc(F)cc2)c2ccccn2)CC1	inactive
Cn1c(=O)[nH]c2ncn(C)c2c1=O	inactive
Cc1cc(Cn2cnc3c2C[C@@H](C(=O)O)N(C(=O)C(c2ccccc2)c2ccccc2)C3)ccc1N	inactive
Nc1ncnc2c1ncn2C1CCCC1	inactive
Nc1nc2c(cnn2CCc2ccccc2)c2nc(-c3ccco3)nn12	inactive
C[N+](C)(C)CC=O	inactive
Cc1nc(N=Nc2ccc(C(=O)O)cc2)c(COP(=O)(O)O)c(C=O)c1O	inactive

SMILES	Potency
CCCCCCCCCC(=O)NC(CN1CCOCC1)[C@H](O)c1ccccc1 (stereo partly specified)	inactive
COc1ccccc1N1CCN(CCCNc2c(C)c(=O)n(C)c(=O)n2C)CC1	inactive
NCC(O)c1ccc(O)c(O)c1 (stereo unspecified)	inactive
O=C(O)CCC/C=C\C[C@@H]1[C@@H](/C=C/[C@H](O)C2Cc3ccccc3C2)[C@@H](F)C[C@@H]1O	inactive
N=C(N)c1ccccc1	inactive
Cc1cc2c(cc1Cl)N(C(=O)Nc1ccnc3ccccc13)CC2	inactive
C=C(C)C1CC=C(C(=O)O)CC1 (stereo unspecified)	inactive
c1ccc2nc(C3=NCCN3)ccc2c1	inactive
COC(=O)C(N)Cc1ccc(Cl)cc1 (stereo unspecified)	inactive
NOCC(=O)O	inactive
NCCCCN	inactive
CCCn1c(=O)c(C)cn2nc(N)nc12	inactive
[Li+]	inactive
C=CCn1c(=O)c2c(nc(-c3ccc(S(=O)(=O)O)cc3)n2C)n(C)c1=O	inactive
CCCCCC(O)CCCC(=O)O (stereo unspecified)	inactive
COC(=O)C(C)(N)Cc1ccc(O)cc1 (stereo unspecified)	inactive
Oc1cc(O)c2c(c1)O[C@H](c1ccc(O)c(O)c1)[C@@H](O)C2	inactive
N#CC(C#N)=C(N)/C(C#N)=C/c1ccc(O)cc1	inactive
NC(N)=NC(N)=Nc1ccccc1	inactive
